# In all, about 360,000 compounds went through this assay and about 80 (0.02%) were called active. The sample holds actives, similar compounds and a random draw of the others, so the mix is not that of the screen. A number with no mark means an inactive call.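 Rule for the calls: active = activation above the run cutoff, the mean activation of all test compounds plus 3 SD (cut at about 40% in these data); inactive = the rest.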
# Assay: ATP EC20 calcium response enhancers, parental CHO-K1 – cell-based, Fluo-8 calcium fluorescence, full deck, 1536-well, counter-screen for M1 PAM project, primary screen (AID 602247);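 note: peak over basal fluorescence ratio in a 140 s read after ATP addition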
# Settings: parental CHO-K1, ATP EC20, Fluo-8 calcium fluorescence; at 3 µM; hits give high values; 0% at ATP EC20, 100% at ATP max
row,SMILES,activation
1,Cc1ccc(Cn2cc(C(=O)NN)c(=O)c3ccc(F)cc32)cc1,-28.1%
2,CSc1ccc(S(=O)(=O)NCC(=O)OCC(=O)NC2(C#N)CCCCC2)cc1[N+](=O)[O-],-4.9%
3,O[C@@H]1C[C@H](c2ccccc2)N(Cc2cccs2)C[C@H]1n1cc(C2CC2)nn1,31.2%
4,COC(=O)c1ccccc1NC(=O)C1(S(=O)(=O)c2ccc(Cl)cc2)CC1,-15%
5,COc1ccc(S(=O)(=O)N2CCN(C(=O)c3cc(C)oc3C)CC2)cc1,20.2%
6,CCOC(=O)C1(Cc2ccc(O)cc2)NC(c2ccccc2F)C2C(=O)N(C)C(=O)C21 (centres undefined),24%
7,Fc1cccc(Cc2noc(CN3CCN(c4cnccn4)CC3)n2)c1,10.6%
8,O=C(CSc1nnnn1-c1ccc2c(c1)CCC2)Nc1ccc2c(c1)OCCO2,-11.2%
9,COc1ccc(N2CC(C(=O)NCCS(=O)(=O)N3CCN(c4ccccc4)CC3)CC2=O)cc1 (centres undefined),-1.18%
10,COC(C[C@@H](O)C[C@@H](O)[C@H](C)OCc1ccccc1)OC,17.1%
11,COC(=O)c1cc(S(=O)(=O)NC2CCN(Cc3ccccc3)CC2)cn1C,3.07%
12,CCOc1cc(NC(=O)CCl)c(OCC)cc1NC(C)=O,10.9%
13,O=C(NC1CCCC1)C(c1ccc(N2CCOCC2)cc1)N(C(=O)c1ccco1)c1ccccc1F (centres undefined),4.16%
14,O=C1c2ccccc2C(=O)N1CCc1nn[nH]n1,16.6%
15,CCOc1cc(/C=N/NC(=O)c2c(C)nc3ccc(Cl)cn23)ccc1O,-3.92%
16,COc1ccc(C)cc1N(CC(=O)N1CCCC1)S(=O)(=O)c1ccccc1,9.46%
17,O=C(CN(c1ccccc1)S(=O)(=O)c1ccc(Cl)cc1)Nc1ccccc1C(=O)N1CCCC1,8.26%
18,O=C(NC1CC2CCCC(C1)N2C(=O)N1CCCCC1)C1CCCCC1 (centres undefined),7.85%
19,CN(C)CCCOc1ccc(-c2ccc3nccn3c2)cn1,15.7%
20,CSc1ncccc1C(=O)OCc1ccc(Br)cc1,17%
21,O=C(CCS(=O)(=O)c1ccccc1Cl)Nc1ccc(S(=O)(=O)Nc2ncccn2)cc1,7.81%
22,CC1(C)CC2CC(C)(CN2c2ncnc3ccc(Br)cc23)C1 (centres undefined),17.9%
23,Cc1ccc(CC(=O)Nc2cccc(C#N)c2)cc1,18.7%

row,SMILES,activation
1,O=C(N[C@H]1C/C=C\C(c2cccc(F)c2)N(Cc2ccccc2)C(=O)C1)OCC1c2ccccc2-c2ccccc21 (some centres undefined),-2.24%
2,CCOc1ccc(NC(=S)N2CCC(N(C)CC3CCCO3)CC2)cc1 (centres undefined),23.7%
3,Cc1ccc(SCCN2C(=O)NC(C)(C)C2=O)cc1,11.2%
4,Cc1ccc([C@H]2N[C@]3(CCCN(Cc4ccccc4)C3=O)[C@H]3C(=O)N(Cc4ccccc4)C(=O)[C@@H]23)cc1,1.9%
5,CC(C)C[C@@H]1COc2cc(N3CCC[C@@H]3CO)ccc2S(=O)(=O)N1,4.5%
6,O=S(=O)(NC1CCCCC1N1CCN(c2ccccc2F)CC1)c1ccccc1 (centres undefined),19.1%
7,O=C(Nc1ccccc1)c1nnsc1S(=O)(=O)c1ccc(Cl)cc1,-4.32%
8,CC1(C)O[C@@H]2[C@H](O1)[C@@H](CO)O[C@H]2n1c(N2CCCCC2)nc2c(N)ncnc21,11.6%
9,CCOC(=O)c1c(C)n(C)c2ccc(OC)c(NC(=O)CN3CCC4(CC3)OCCO4)c12,7.82%
10,CC(NC(=O)CN(C)S(=O)(=O)c1ccc(F)cc1)C1CC2CCC1C2 (centres undefined),9.24%
11,CCc1ccc(N2CC(C(=O)NC3=NCCS3)CC2=O)cc1 (centres undefined),-0.63%
12,COc1ccc(-c2ccc(C(=O)NC(C)C)c3occc23)c(C)c1,11%
13,O=C(/C=N/O)Nc1ccccc1,6.67%
14,COc1ccc(NC(=O)NN2CCN(C)CC2)c(OC)c1,15.7%
15,Cc1cccc([C@H]2[C@@H]3C=CC[C@@H](C)[C@@H]3C(=O)N2Cc2ccccc2)c1,-0.48%
16,CC(OC(=O)CNC(=O)c1cccc(F)c1)C(=O)NC1CCCCC1C (centres undefined),10.1%
17,CCCC(C(=O)NC1CCCC1)N(C(=O)Cn1nnc(-c2ccc(C)o2)n1)c1cccc(O)c1 (centres undefined),13.1%
18,Nc1scc(-c2ccncc2)c1Cl,13.6%
19,O=C(NC12CC3CC(CC(C3)C1)C2)N1CCCC(CO)C1 (centres undefined),11.3%
20,Cc1ccc(C(=O)O)cc1N1C(=O)CCCC1=O,17.6%
21,CCCN1CNC(=S)N(CCc2ccccc2)C1,-4.97%
22,O[C@H]1CN(Cc2cccs2)[C@@H](c2ccc(Cl)cc2)C[C@@H]1n1cc(C2CC2)nn1,1.81%
23,Cn1c(=O)oc2cc(S(=O)(=O)N3CCC(C(=O)Nc4ccc(OC(F)(F)F)cc4)CC3)ccc21,29.6%

row,SMILES,activation
1,C/C(CCc1ccccc1)=N\NC(=O)c1ccc(CN2CCOCC2)cc1,10.1%
2,NC(=O)C1(Nc2ccc(-c3ccccc3)cc2)CCCC1,0.81%
3,COc1ccccc1N1CCC(N2CCN(CC(C)(C)C)C(CCO)C2)CC1 (centres undefined),15.1%
4,OC1CCCN(c2ncnc3c2nnn3Cc2c(F)cccc2Cl)C1 (centres undefined),20.4%
5,O=C(CCCCCn1c(=S)[nH]c2ccsc2c1=O)NC1CCCCC1,16.9%
6,O=S(=O)(c1cccc(C(F)(F)F)c1)N1c2ccccc2-n2cccc2C1c1cccnc1 (centres undefined),10.8%
7,Cc1ccc(N2C(=O)CC(N3CCSCC3)C2=O)c(C)c1 (centres undefined),0.16%
8,Cc1c(C#N)c2ncn(CC#N)c(=O)c2n1-c1ccccc1,10.7%
9,Cc1ccc(C)c2[nH]c(=O)c(CN(Cc3cccnc3)C(=S)NCc3ccco3)cc12,-16.3%
10,CC1(C(=O)NS(=O)(=O)c2cccs2)CCN1C(=O)Cc1ccc(-c2ccccc2)cc1 (centres undefined),13%
11,COCCCNS(=O)(=O)c1cccc(S(=O)(=O)c2cccc(S(=O)(=O)NCCCOC)c2)c1,-13.2%
12,COc1cccc(CNCc2ccc3c(c2)OCO3)c1,18.7%
13,C/C(=N\NC(=O)COc1ccc(C)cc1[N+](=O)[O-])c1ccc2c(c1)OCCO2,4.27%
14,CC(=O)NC1=NC(=O)CS1,15.2%
15,CCOc1ccccc1N1CCN(C(=S)Nc2ccc(S(N)(=O)=O)cc2)CC1,17.3%
16,CCOc1cc2c(Cl)ncnc2c(OCC)c1OCC,-10.2%
17,COc1ccc(O)c(C=Nc2cc(C)on2)c1,1.78%
18,CC(C)CC(=O)c1c[nH]c(C(=O)NCc2ccccc2)c1,0.92%
19,C[C@H](NC(=O)[C@@H]1CCCN1C(=O)[C@@H]1CCCN1C(=O)c1ccccc1)c1ccccc1,20.5%
20,O=C(CSCc1ccccc1Cl)NNC(=O)c1ccccc1,2.85%
21,COc1cccc(CN2CCC(C(=O)NC(c3ccc4c(c3)OCO4)c3ccccn3)CC2)c1 (centres undefined),12.4%
22,Cc1ccc(C(=O)N[C@H](C(=O)N2CCN(c3ncccn3)CC2)C(C)C)cc1,21.1%
23,COc1cc(CCC(=O)N2CCN(c3ccccc3Cl)CC2)cc(OC)c1OC,15.8%

row,SMILES,activation
1,O=C(NCc1ccccc1)C(c1ccco1)N(C(=O)c1csnn1)c1ccccc1F (centres undefined),-7%
2,CCCCOc1ccc(C(=O)NCC(=O)OCC(=O)c2c(N)n(C)c(=O)n(C)c2=O)cc1,-1.27%
3,O=c1[nH]c(CCl)nc2cc(-c3ccc(Cl)cc3)sc12,13%
4,O=C1CC(C(F)(F)C(F)(F)C(F)(F)C(F)(F)F)=Nc2ccccc2N1,17.5%
5,Cc1ccc(-c2ccc(C3=CC(=O)CC(C)(C)C3=O)cc2)cc1,8.88%
6,CCN1C(=NCC(C)C)N[C@@H](CCc2ccccc2)[C@H](C(=O)NCC(C)C)[C@H]1C,8.06%
7,C=CCn1c(COc2ccccc2F)nnc1SCC(=O)N1CC(=O)Nc2ccccc21,15.7%
8,CCOc1ccccc1NC(=O)NC1CCCCCCC1,20%
9,COc1ccc(CCN2CC(C(=O)OCC(=O)NCc3ccccc3Cl)CC2=O)cc1OC (centres undefined),-3.82%
10,Nc1nc(SCC(=O)Nc2ccc(Cl)cc2C(F)(F)F)n[nH]1,5.7%
11,O=C(OCC(=O)N1CCN(C(=O)c2ccco2)CC1)c1ccccc1Cc1ccccc1,8.99%
12,Cc1ccc(C)c(NC(=O)c2cc(-c3cc(C)cc(C)c3O)n[nH]2)c1,-21.6%
13,COc1ccc(C(=O)N2CCC(C(=O)Nc3ccc(C)cc3)CC2)cc1,28.6%
14,CCCCCc1c(Cc2ccccc2)ncn1CCc1ccccc1OC,3%
15,COc1ccc(C2=NOC(Cn3nc(C(=O)NCc4ccc5c(c4)OCO5)cc3-c3ccccc3)C2)cc1 (centres undefined),14.9%
16,CCOP(=O)(OCC)C(Cc1ccccc1)N=C(c1ccccc1)c1ccccc1 (centres undefined),19.7%
17,COc1ccc(NC(=O)c2sc(N3CCOCC3)nc2-c2ccccc2)c(OC)c1,44.6% (active)
18,COc1ccc(C2/C=C\CN(S(=O)(=O)c3cccs3)CC(=O)N2Cc2ccc(F)cc2)cc1 (centres undefined),-11.5%
19,CCOC(=O)c1ccc(N2C(=O)CC(Sc3nc(O)c(CC)c(=O)[nH]3)C2=O)cc1 (centres undefined),11.8%
20,CC(C)n1ncc2c(C(=O)NCc3ccccc3CN(C)C)cc(C3CC3)nc21,-12.7%

# Source: PubChem BioAssay AID602247 (The Scripps Research Institute Molecular Screening Center, 2012)
